Experimental data taken from PubChem BioAssay AID565 (University of Pittsburgh Molecular Library Screening Center, 2006).
About 1,200 (1.8%) of roughly 65,000 compounds were called active. What follows is part of a selection rich in actives, with near analogues and random picks from the rest. Values without a mark were called inactive. Rule as the data show it: active = inhibition above about 50%; inactive = the rest.

These compounds were tested against Gag-Pol polyprotein (Human immunodeficiency virus type 1 group M subtype B (isolate HXB2)) (UniProt P04585) (assay: blockers of HIV-1 RNase H RNA/DNA cleavage – biochemical, fluorescence, primary screen (AID 565)). Details: RT-RNase H RNA/DNA duplex cleavage, at 10 µM, hits give high values.

SMILES	inhibition
OC1CN=C2Sc3ccccc3N2C1 (stereo not drawn)	-8.76%
CCC(C)Sc1nc2c(c(=O)[nH]c(=O)n2C)n1CC(O)COc1cccc2ccccc12 (stereo not drawn)	76.5% (active)
Cc1ccc(Cn2nnc3c(=O)n(CC(=O)N4CCCCC4)cnc32)cc1	-6.24%
CCOC(=O)c1c(C)c(C(=O)NCCc2ccc(S(N)(=O)=O)cc2)c(C)n1CC	-6.32%
COc1ccc(N2CCN(CCNC(=O)c3nnc(Cc4c(F)cccc4Cl)o3)CC2)cc1	4.44%
Cc1cc(C)c(C#N)c(SCc2ccccc2C(=O)O)n1	-5.35%
CC(=O)Nc1ccc(S(=O)(=O)N2CCN(CCCOc3cc(C)ccc3C)CC2)cc1	-8.05%
Cc1ccc2cccc(O)c2[n+]1[O-]	63.1% (active)
CCOC(=O)c1ccn(-c2nc(-c3ccco3)cc(C(F)(F)F)n2)n1	-4.86%
COc1ccc(S(=O)(=O)NC2(C(F)(F)F)N=C3SCCN3C2=O)cc1 (stereo not drawn)	-21.6%
CCOc1ccc(Cn2c(SCCCCC#N)nc3c2c(=O)n(C)c(=O)n3C)cc1OCC	29.2%
CCCC(NS(=O)(=O)c1ccc(OC)cc1)C(=O)O (stereo not drawn)	-5.87%
Cc1cccc(-n2c(N)cc(=O)nc2SC(C)C(=O)NC2CCCCC2)c1 (stereo not drawn)	-4.66%
CCOC(=O)CNC(=O)c1nn(-c2cccc(OC)c2)c(=O)c2ccccc12	-9.52%
c1ccc2c(c1)OCC(CNc1ncnc3nc[nH]c13)O2 (stereo not drawn)	-8.18%
CC(=O)Nc1nonc1-c1nc2ccccc2n1Cc1ccccn1	-10.2%
CCOC(=O)N1CCN(CC(=O)c2ccc3c(c2)CCN3)CC1	75.5% (active)
COc1ccccc1Cn1c(=S)[nH]c2cc(C(=O)N3CCN(C)CC3)ccc2c1=O	-5.95%
Cc1ccc(C(=O)COc2cccc(NC(=O)c3ccco3)c2)cc1	9.47%
CCN(Cc1ccccc1)C(=O)CSc1nc(C)cc2c1C(=O)OC2	-15.7%
CCN(CC)S(=O)(=O)c1ccc2nc(COC(=O)c3n[nH]c4ccccc34)[nH]c2c1	55.6% (active)
COc1ccc(OC)c(NC(=O)Cn2c(=O)oc3ccccc32)c1	-1.94%
CCCCCCn1c(SCC(=O)c2ccccc2)nc2c1c(=O)[nH]c(=O)n2C	54.7% (active)
Cc1cc(C)c2c(n1)nn1c(-n3ccnc3)cc(C)nc21	-11.4%
CCOc1cccc(-n2nnnc2-c2ccc(OC)cc2)c1	-27.8%

SMILES	inhibition
CCN1CCc2c(C#N)c(NCc3ccccc3)nc(NCCO)c2C1	10.1%
Cc1nc2nc(CSc3nc4ccccc4s3)cc(=O)n2[nH]1	4.18%
O=C(CN1CCOCC1)Nc1c(-c2ccccc2)c2cc(Br)ccc2[nH]c1=O	9.93%
CC1(C)CC(=O)C2=C(C1)NCN(CCCN1CCOCC1)C2	-6.75%
COCCCNC(=O)Cn1cc(C(=O)C2CC2)c2ccccc21	-5.05%
COCCNC(=O)C(c1ccc(C)o1)N(Cc1ccccc1)C(=O)Cn1nnc2ccccc21 (stereo not drawn)	5.47%
Cc1cc(C)n(C(=O)c2ccc(S(=O)(=O)N3CCCC3)cc2)n1	-7.85%
Cc1ccc2c(c1)sc1ncc(NC(=O)c3ccccc3)c(=O)n12	68.4% (active)
Cn1nnc(NC(=O)CSc2ncn[nH]2)n1	-0.52%
COc1ccc(OCCCON2C(=O)c3ccccc3C2=O)cc1	-68.1%
c1coc(-c2nc3nc4ccccc4n3nc2-c2ccco2)c1	-3.81%
CC12C(=O)N(n3cnnc3)C(=O)C1C1C=CC2C1 (stereo not drawn)	1.01%
CC(=O)Oc1ccc(C)cc1N1C(=O)c2ccc(C(=O)O)cc2C1=O	-4.48%
COc1ccccc1NC(=O)CN1CCN(S(=O)(=O)c2ccc(Br)cc2)CC1	-1.95%
N#Cc1c(NC(=O)CCCN2C(=O)c3ccccc3C2=O)oc(-c2ccccc2)c1-c1ccccc1	19%
CCn1c(=N)c(S(=O)(=O)c2ccc(F)cc2)cc2c(=O)n3ccccc3nc21	2.52%
COc1ccc(C(=O)Nc2c(N)nc(SCC(=O)N3CCC(C)CC3)[nH]c2=O)cc1OC	-4.95%
CN(C(=O)CSc1nnnn1-c1ccccc1)C1CCCCC1	-7.53%
CCCCCn1c(SCCC(C)C)nc2c1c(=O)[nH]c(=O)n2C	54.8% (active)
CCOC(=O)CSc1nc2c(c(=O)n(C)c(=O)n2C)n1Cc1ccccc1F	-12.1%
COc1ccc(N2CCN(C(=O)CSc3nc4cc(OC)c(OC)cc4cc3C#N)CC2)cc1	36.4%
CCOC(=O)c1c(-n2cnnn2)sc(C)c1C	70.4% (active)
c1ccc(CCn2nnnc2CN2CCN(C3CCCC3)CC2)cc1	-0.5%
NC(=O)C1CCN(C2OC(=O)c3ccccc32)CC1 (stereo not drawn)	2.61%
Oc1ccc2nc(Cc3ccccc3)[nH]c2c1	-7.13%

SMILES	inhibition
Cc1cc(C(F)(F)F)nn1-c1nc(-c2ccco2)cc(C(F)(F)F)n1	94.4% (active)
O=C(Nn1cc(C(=O)N2CCN(c3ccccc3F)CC2)c2ccccc2c1=O)c1cnccn1	-2.41%
O=C(Nc1nc(-c2ccc3c(c2)OCO3)cs1)c1ccncc1	-9.11%
CCN(CC)CCCNC(=O)c1cc(-c2cccc(Cl)c2)on1	-16%
Cc1cc(C)nc(NC2=NCC(=O)N2c2ccc(Cl)cc2)n1	4.35%
Cc1ccc2[nH]c3c(c2c1)CN(C(=O)CN1CCN(c2ccccc2)CC1)CC3	-8.5%
CCOC(=O)c1ccc(CS(=O)c2ccc(Cl)cc2)o1 (stereo not drawn)	-8.12%
COc1ccccc1NC(=O)CSc1nc2sc(C)c(C)c2c(=O)n1Cc1ccco1	9.92%
CCC(C)(C)NC(=O)C(c1cccn1C)N(Cc1ccc(C)cc1)C(=O)Cn1nnc2ccccc21 (stereo not drawn)	50.2% (active)
CCOc1ccc(N(CC(=O)OC)S(=O)(=O)c2c(C)noc2C)cc1	-2.65%
CCOCCCNC(=O)Cc1cc(=O)[nH]c(=O)[nH]1	5.5%
CCOC(=O)c1ccccc1NC(=O)CC1Nc2ccccc2NC1=O (stereo not drawn)	71.6% (active)
N#Cc1c(N)sc2c1CCN(C(=O)OCc1ccccc1)C2	52% (active)
O=C(Nc1nccs1)C1CCCN1S(=O)(=O)c1cccc2cccnc12 (stereo not drawn)	-30.1%
Fc1ccc(-c2nnc3sc(-c4ccc5c(c4)OCO5)nn23)cc1	66.3% (active)
COc1ccccc1NC(=O)c1ccc(C)s1	-6.32%
CC(C)CCNC(=O)C1CCCN(S(=O)(=O)c2ccc(F)cc2)C1 (stereo not drawn)	-4.63%
CCCCC(=O)N(c1ccc(OC)cc1)C1C=CS(=O)(=O)C1 (stereo not drawn)	-0.43%
Cc1ccnc(N2CCCC(C(=O)Nc3cc(F)ccc3C)C2)n1 (stereo not drawn)	58.3% (active)
COc1cc(C(=O)Nc2nccs2)cc(OC)c1OC	-12.7%
COC(=O)C1=C(C)OC(N)=C(C#N)C1c1cc(OC)ccc1OC (stereo not drawn)	-6.95%
O=C(CCSCCc1ccccn1)Nc1nccs1	-23.9%
O=C(CC1Nc2ccccc2NC1=O)Nc1ccccc1 (stereo not drawn)	-4.38%
CCc1c(C)[nH]c(=S)c(C#N)c1C	84.3% (active)
COc1ccc(CCNC(=O)c2cc3sccc3n2C)cc1OC	-5.6%

SMILES	inhibition
CC(=O)c1c(N2CCOCC2)nc(=S)n(-c2cc(C)ccc2C)c1C	-1.2%
NC(=O)CSC1=Nc2ccccc2C2=NC(CCC(=O)NCc3ccc(F)cc3)C(=O)N12 (stereo not drawn)	-6.32%
CCOC(=O)N1CCN(CC(=O)c2c(C)[nH]c3ccccc23)CC1	-4.83%
Cc1ccccc1NC(=O)Cc1nnc(SCC(=O)N2CCN(c3ccccc3)CC2)n1C	1.53%
CCOC(=O)CSC1=C(C#N)C(c2sccc2C)CC(=O)N1 (stereo not drawn)	-2.34%
CC(=O)Oc1cccc(N2C(=O)CC(Nc3ccc(N4CCOCC4)cc3)C2=O)c1 (stereo not drawn)	2.32%
Cc1ccccc1NC(=O)c1ccccc1	-3.87%
COc1ccc(N2CCN(C(=O)CSc3nnc4ncccn34)CC2)cc1	2.76%
CCOC(=O)N1CCN(C(=O)c2cc3c(-c4ccc(Cl)cc4)nn(C)c3s2)CC1	-13.4%
CC1=C(C(=O)Nc2ccccc2)C(c2cccs2)C(C#N)=C(SCC#N)N1 (stereo not drawn)	55.5% (active)
Cn1c(=O)[nH]c(=O)c2c1nc(N1CCCCCC1)n2CC(=O)c1ccccc1	1.85%
CCOC(=O)CSC1=C(C#N)C(c2ccco2)C(C(=O)OCc2ccccc2)=C(C)N1 (stereo not drawn)	-11.6%
O=C(c1ccc2c(c1)OCO2)N1CCNc2ccccc2C1	-5.92%
Cc1cnc(NC(=O)CSc2nnc(-c3ccc(Cl)cc3Cl)n2N)s1	70.1% (active)
Cc1ccc(-c2nnc(SC(C)C#N)n2N)cc1 (stereo not drawn)	-0.02%
COc1ccc(C(=O)NC(=O)CSc2nnc(-c3ccco3)n2-c2ccccc2)cc1	-5.53%
CCCNS(=O)(=O)c1ccc2c(c1)CCCN2C(C)=O	-15.5%
Cc1cc(Nc2ccccc2)n(CCC#N)n1	-2.42%
Cc1ccc(-n2c(N)c(C(=O)N3CCOCC3)sc2=S)c(C)c1	79.7% (active)
COc1ccc(CCNC(=O)CSc2nnc(CNC(=O)c3cccs3)o2)cc1OC	4.42%
CCCCOC(=O)CNc1nnc(SCC(=O)OCC)[nH]c1=O	55.9% (active)
COc1ccc(COC(=O)c2n[nH]c3ccccc23)cc1F	-42.8%
O=C(NCc1ccccn1)c1cc2ccccc2oc1=O	-3.63%
